Screens: PubChem BioAssay, National Center for Advancing Translational Sciences (NCATS)
HCMV antiviral – human cytomegalovirus inhibition; 410,000 compounds, 4.5% hits; activity change, negative = inhibition, % at 57.5 µM; HFF cells, HCMV-luciferase reporter, 72 h; hits give low values; AID 1259415; in the data active = activity change below about -60%; inconclusive = no clear call, values can overlap the other calls; inactive = above about -39%
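Luciferase read-out from HCMV-luciferase-infected HFFs (MOI 1 PFU/cell) 72 h post infection at 37C; compounds added after 16 h cell attachment; activity normalized between buffer-only basal and Salinomycin (10uM) inhibitor controls.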
Vaccinia Venus – inhibitors of vaccinia virus (Venus reporter) | Vaccinia virus Venus reporter expression, fluorescence | Potency, µM (series often up to 36.5 µM), actives largely listed as inhibitors | 330,000 compounds, 0.46% hits | AID 720580; calls by dose curve; tested in A549 cells; also: nearly all actives have a fitted effect of over 30% in size
TbPYK inhibitor – blocks Trypanosoma brucei pyruvate kinase; Q57TT1; TbPYK enzyme, Kinase-Glo Plus ATP luminescence, 45 min; Potency, µM (doses to about 76.8 µM), hits mostly inhibitors; 410,000 compounds, 0.12% hits; AID 624173; also: nearly all actives have a fitted effect of over 50% in size
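Assay buffer: 50 mM TEA pH 7.2, 100 mM KCl, 10 mM MgCl2, 0.05% BSA, 0.01% Tween-20. Pyruvate kinase from T. brucei plus substrate met compound, then ADP (130 uM final). Luminescence was read post 45 min RT.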
LmPK inhibitor – LmPK (Leishmania mexicana) enzyme inhibition. Q27686. 290,000 compounds, 0.37% hits. Potency, µM (series often up to 57.5 µM), actives largely listed as inhibitors. AID 1721. purified LmPK, Kinase-Glo ATP luminescence, 1 h
Target sequence (Q27686 whole entry, looked up): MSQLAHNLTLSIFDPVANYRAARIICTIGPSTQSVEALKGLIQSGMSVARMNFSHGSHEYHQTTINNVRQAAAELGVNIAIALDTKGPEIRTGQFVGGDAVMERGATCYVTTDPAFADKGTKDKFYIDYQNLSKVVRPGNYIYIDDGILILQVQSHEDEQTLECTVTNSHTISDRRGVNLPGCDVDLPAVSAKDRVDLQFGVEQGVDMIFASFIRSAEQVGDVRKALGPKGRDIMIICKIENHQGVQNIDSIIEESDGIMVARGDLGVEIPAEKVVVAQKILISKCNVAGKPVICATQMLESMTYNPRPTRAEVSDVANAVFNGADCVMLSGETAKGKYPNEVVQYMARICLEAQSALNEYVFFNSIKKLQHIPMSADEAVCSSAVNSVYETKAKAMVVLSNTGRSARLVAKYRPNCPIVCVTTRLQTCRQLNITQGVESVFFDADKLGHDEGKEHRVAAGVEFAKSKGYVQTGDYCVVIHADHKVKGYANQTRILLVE
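Pyruvate kinase activity monitored as ATP production (luciferase luminescence). Conditions: 0.1 nM enzyme, 0.5 mM PEP, 0.1 mM ADP, 1 h, RT; normalized against uninhibited and no-enzyme wells.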
Vaccinia mCherry – inhibitors of vaccinia virus infection (mCherry reporter signal). Vaccinia virus mCherry reporter infection, fluorescence. Potency, µM (titrated, usually from 36.5 µM), most hits filed as inhibitors. 310,000 compounds, 0.63% hits; calls by dose curve; tested in A549 cells; also: nearly all actives have a fitted effect of over 35% in size
Of the large screens only hits and unclear results are named; the others gave an inactive call; ! = not confirmed by another sample. Only some compounds are listed: those with a hit (about 5% of all), similar ones and a draw of the others. Unless noted, calls follow the shape of the dose curve; as a rule, active = well fitted curve in the direction sought with a large enough effect; inconclusive = small, poorly fitted or top-dose-only effect, or another doubt; inactive = no such curve, though single readings can be large; an effect the other way counts as inactive or inconclusive.

N#Cc1c(-c2ccccc2)cc(-c2ccccc2)nc1SCC(=O)Nc1ccc(Cl)cc1	none (no result: LmPK inhibitor)
O=C(/C=C/Nc1ccccc1F)c1cccs1	TbPYK inhibitor inconclusive, LmPK inhibitor 16µM
CCCn1c(SCC(=O)NC(=O)NC(C)(C)C)n[nH]c1=O	none (no result: Vaccinia Venus, Vaccinia mCherry)
O=C(Nc1cc(S(=O)(=O)Nc2ccc(Cl)cc2)ccc1N1CCCCC1)c1ccc(F)cc1	HCMV antiviral -64, Vaccinia Venus inconclusive
CCOC(=O)c1c(N2C(=O)C=CC2=O)sc(C)c1C	Vaccinia Venus inconclusive, TbPYK inhibitor 25µM, LmPK inhibitor inconclusive, Vaccinia mCherry inconclusive (no result: HCMV antiviral)
CCCN1CCc2cc(O)cc3c2C1Cc1ccc(O)c(O)c1-3 (stereo not given)	none (no result: HCMV antiviral, TbPYK inhibitor, LmPK inhibitor)
O=C(C1CCCCC1)N1CCN(c2nc(-c3ccc(F)cc3)cs2)CC1	HCMV antiviral -60
C=CCSC1=C(C#N)C(c2ccccc2Cl)C(C(=O)c2cccs2)C(O)(C(F)(F)F)N1 (stereo not given)	HCMV antiviral -70
CCN1CCN(CCC(=O)Nc2ccccc2)CC1	none
COc1ccccc1CCn1cnc(Cc2cccc(F)c2)c1C(C)C	HCMV antiviral inconclusive (no result: LmPK inhibitor)
CC(Sc1ccccc1)C(=O)N1CCN(S(=O)(=O)c2ccccc2C(F)(F)F)CC1 (stereo not given)	none (no result: HCMV antiviral)
Cc1ccc(C(=O)OC2=C(C(=O)c3ccccc3)N(C)S(=O)(=O)c3ccccc32)cc1	none (no result: LmPK inhibitor)
Cc1cccc(N2CCN(C(=O)c3ccccn3)CC2C)c1 (stereo not given)	none
CCC1CCCCN1c1nc2c(C=O)c(C)nn2c2ccccc12 (stereo not given)	HCMV antiviral -64
Nc1ncnc(Nc2ccc(F)cc2)n1	none
Cn1cc([N+](=O)[O-])c(C(=O)Nc2ccn(Cc3c(F)c(F)cc(F)c3F)n2)n1	HCMV antiviral -92 (no result: Vaccinia Venus, Vaccinia mCherry)
N=c1c2c(-c3ccccc3)c(-c3ccccc3)n(Cc3ccco3)c2ncn1Cc1ccccc1	none
COc1ccccc1CNS(=O)(=O)c1ccc2c(c1)CC(C)N2C(=O)C1CCC1 (stereo not given)	HCMV antiviral -61.3, TbPYK inhibitor inconclusive
CN(C)c1ncc([N+](=O)[O-])cc1C(F)(F)F	none
Cc1cccc2c(/C=C/c3ccc(N(C)C)cc3)ccnc12	none (no result: HCMV antiviral, TbPYK inhibitor, LmPK inhibitor)
Cc1cccc(N2CCN(C(=O)c3nn(C)c4c3CSc3ccccc3-4)CC2C)c1 (stereo not given)	HCMV antiviral -61.6 (no result: LmPK inhibitor)
COc1ccc(C(=O)/C=C/NCc2ccc(C)cc2)cc1	HCMV antiviral -61 (no result: LmPK inhibitor)
CC(=O)Nc1c(I)c(C(=O)N[C@H]2[C@@H](O)[C@H](O)[C@H](CO)O[C@@H]2O)c(I)c(N(C)C(C)=O)c1I	none (no result: HCMV antiviral, Vaccinia Venus, LmPK inhibitor, Vaccinia mCherry)
CC(=O)Nc1ccc(NC(=O)C2CCN(S(=O)(=O)c3cccc4nonc34)CC2)cc1	none
CCCCOc1cccc(C2/C(=C(/O)c3ccc4c(c3)CC(C)O4)C(=O)C(=O)N2CCN2CCOCC2)c1 (stereo not given)	none (no result: Vaccinia Venus, Vaccinia mCherry)
COc1cccc(Cn2c3ccc(NC(=O)CCc4ccc(F)cc4)cc3c(=O)n2C)c1	HCMV antiviral -85, Vaccinia Venus inconclusive (no result: LmPK inhibitor)
CCOC(=O)C1CC(=O)c2ccccc2C1c1ccccc1 (stereo not given)	none (no result: LmPK inhibitor)
CN(C)C(=O)COC(=O)c1cccnc1Nc1ccccc1F	none
CCOc1ccc(C(OC(=O)c2ccco2)C(=O)NCc2ccc(C)cc2)cc1 (stereo not given)	HCMV antiviral -74 (no result: Vaccinia Venus, Vaccinia mCherry)
Nc1nc(N)c2cc(Sc3ccc4ccccc4c3)ccc2n1	HCMV antiviral -84.2 (no result: Vaccinia Venus, Vaccinia mCherry)
Cc1ccc(Nc2nc(NCc3ccco3)c3ccccc3n2)cc1	HCMV antiviral -82, Vaccinia Venus 11µM, Vaccinia mCherry inconclusive
CCOCCCn1c(SCC(=O)Nc2cccc(OC)c2)nc2ccccc2c1=O	HCMV antiviral -73!
Cc1cc(C)cc(NC(=O)Cn2nnc(C(=O)NCc3ccccc3Cl)c2N)c1	HCMV antiviral -78.6!, Vaccinia Venus inconclusive, Vaccinia mCherry inconclusive
COc1ccc(C)cc1-n1nnnc1SCn1nnc2ccccc2c1=O	HCMV antiviral -80.0 (no result: Vaccinia Venus, Vaccinia mCherry)
Cc1cc(NC(=O)C2CCN(S(=O)(=O)c3c(C)noc3C)CC2)ccc1Br	HCMV antiviral -61!
COc1ccc(/C=C/c2c([N+](=O)[O-])c(=O)n(C)c(=O)n2C)cc1	none
O=S(=O)(CC(CN1CCOCC1)N1CCOCC1)c1ccccc1 (stereo not given)	none
COc1ccc(C(=O)/C=C/Nc2ccc(S(=O)(=O)Nc3cccc(C(C)=O)c3)cc2)cc1	HCMV antiviral -72
CCN=C1SC(CC(=O)Nc2ccc3c(c2)OCO3)C(=O)N1CC (stereo not given)	none
Cc1ccc2c(c1C)-c1c(ccc(C)c1C)C(=O)C2=O	HCMV antiviral -96, Vaccinia Venus 10µM, Vaccinia mCherry inconclusive (no result: LmPK inhibitor)
O=C(Nc1ccnn1C1CCN(CC2CC=CCC2)CC1)c1ccccc1Cl (stereo not given)	none (no result: Vaccinia Venus, Vaccinia mCherry)
